Compound activity (PubChem BioAssay)
An excerpt weighted towards active compounds, which were near 0.51% of everything screened.
phage Ecoli inh: growth loss of phage-infected E. coli, primary screen, RecBCD inhibitor project, absorbance, with phage, HTS; 360,000 tested, 0.26% active; inhibition, % at 11.9 µM; AID 651602, 2012; in the data active = inhibition above about 11%
AddAB inh: growth inhibition of E. coli expressing H. pylori AddAB, primary screen, AddAB inhibitor project, absorbance; inhibition, % at 11.9 µM; 330,000 tested, 0.29% active; AID 435030, 2010; in the data active = inhibition above about 12%
E coli growth-1: E. coli V3065 growth inhibition, primary screen, counter-screen for AddAB inhibitor project, absorbance, OD600 | 18 h | inhibition, % at 11.9 µM | 330,000 tested, 0.27% active;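 active = inhibition above the campaign's mean inhibition across all tested compounds plus 3 SD, cut at about 9.9% in these data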;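 note: uninfected addAB+ strain grown without phage in ampicillin broth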
Tat transport: E. coli Tat export inhibitors, primary screen, MC4100, TorA-mCherry reporter, fluorescence, single point. inhibition, % at 10 µM. 340,000 tested, 0.036% active. AID 488895, 2010;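 active = mean replicate inhibition at least 50% and at least half of replicates individually reaching 50%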;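 note: exported cargo escapes ClpAP degradation while cytoplasmic cargo is degraded and loses fluorescence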
E coli growth-2: E. coli growth inhibition, primary screen, OD600. AID 1053175, 2014. Escherichia coli growth, 23 h; active compounds read low. OD600 absorbance (concentration not given with the values). 330,000 tested, 0.21% active;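 active = OD600 absorbance below the run mean of sample wells minus 3.6 SD, in any replicate, cut at about 0.56 in these data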
AddAB confirm: growth loss of phage-infected E. coli expressing H. pylori AddAB, confirmation, AddAB inhibitor project, absorbance, E. coli V3065, T4 phage, triplicate; shares compounds with AddAB inh; inhibition, % at 11.9 µM; 880 tested, 64% active; AID 488942, 2010; OD; T4 phage with gene 2 nonsense mutations;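 active = mean inhibition above a set limit taken from the earlier primary screen, cut at about 13% in these data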;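 note: higher means less bacterial growth since AddAB block lets phage replicate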
RecBCD counter: growth loss of RecBCD+ E. coli with mutant T4 phage, counter-screen for AddAB inhibitor project, absorbance, V66 E. coli; inhibition, % at 11.9 µM; shares compounds with AddAB inh; AID 488955, 2010; OD growth; 880 tested, 73% active;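 active = mean inhibition above the mean of solvent-only control wells plus 3 SD, cut at about 4% in these data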;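 note: optical density read after an 18 h incubation at 37 °C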
bact viab count: bacterial viability inhibition counter-screen, confirmation, counter-screen for AddAB inhibitor project, absorbance | shares compounds with AddAB inh | absorbance (AddAB counterscreen) | inhibition, % at 11.9 µM | 880 tested, 35% active | AID 488956, 2010; in the data active = inhibition above about 25%
A number is an active result; i = inactive; nt = no result given.

SMILES | phage Ecoli inh | AddAB inh | E coli growth-1 | Tat transport | E coli growth-2 | AddAB confirm | RecBCD counter | bact viab count
Cc1nn(-c2ccccc2)c(Cl)c1C=NNc1ccc(S(=O)(=O)Nc2ccccc2C(=O)O)cc1[N+](=O)[O-] | nt | nt | nt | nt | i | nt | nt | nt
COc1cc(CNC(=O)c2ccc3oc(C(C)C)nc3c2)cc(OC)c1 | i | 14 | i | i | i | i | 6.4 | i
Cc1nc2ccccn2c1C(O)=C1C(=O)C(=O)N(CCN2CCOCC2)C1c1cccnc1 (stereo not given) | nt | nt | nt | nt | i | nt | nt | nt
c1ccc(-c2cccc(-c3ccccn3)n2)nc1 | nt | 34 | 35 | i | i | 46 | 36 | 30
O=C1CCC=CCC(CC(=O)N(CCO)Cc2ccccc2)C(=O)N2CCCC2CO1 (stereo not given) | nt | nt | nt | nt | i | nt | nt | nt
Cc1ccc(S(=O)(=O)N/N=C\c2ccc([N+](=O)[O-])o2)cc1 | i | 18 | 13 | i | nt | 102 | 9.5 | 54
CCOC(=O)C1C2COc3ccc(OC)cc3C2N2C(=O)CN(Cc3ccc(F)cc3)C(=O)[C@@]12C (stereo not given in full) | nt | nt | nt | nt | i | nt | nt | nt
Cc1ccc(-c2nn(-c3ccccc3)cc2CO)cc1 | i | i | i | i | i | nt | nt | nt
C#CCOCCOCCOCCNc1nc(N2CCN(C(=O)C(CCCCN)n3cc(CCCC)nn3)CC2)nc(N2CCN(C(=O)C(C(C)C)n3cc(CCO)nn3)CC2)n1 (stereo not given) | nt | nt | nt | nt | i | nt | nt | nt
Fc1ccccc1-n1cn[nH]c1=S | i | 95 | 53 | i | i | i | i | i
O=C(O)c1cc(NC(=NS(=O)(=O)c2ccc(F)cc2)c2ccccc2)ccc1O | nt | nt | nt | nt | i | nt | nt | nt
Cc1cccc(NC(=O)c2nc[nH]c2C(=O)NC(Cc2ccccc2)C(=O)OCc2ccccc2)c1 (stereo not given) | nt | nt | nt | nt | i | nt | nt | nt
Cc1ccc(NC(=O)c2ccc([N+](=O)[O-])o2)cc1C | i | 27 | 31 | i | 0.47 | 98 | 11 | 31
O=C(NNC(=O)C1CCN(S(=O)(=O)c2ccccc2C(F)(F)F)CC1)c1ccccc1O | i | 14 | i | i | i | 13 | 8.8 | i
O=C(NC(=S)NNC(=O)c1ccccc1O)c1ccco1 | i | 14 | i | i | 0.37 | 17 | 17 | 37
CCOc1cc(N)c(Cl)cc1C(=O)NCC1CN(Cc2ccc(F)cc2)CCO1 (stereo not given) | i | 99 | 93 | i | 0.064 | 101 | 12 | 98
Cc1ccc(/C=N/NC(=O)c2nnn(-c3nonc3N)c2CNc2ccccc2)cc1 | i | i | i | i | nt | nt | nt | nt
O=C(Oc1c(Cl)cc(Cl)c2cccnc12)c1ccco1 | 61 | 50 | 48 | i | 0.056 | 63 | 60 | 58
O=C(NNC(=O)C1CCN(S(=O)(=O)c2ccccc2)CC1)c1ccccc1O | i | i | i | i | i | nt | nt | nt
O=C1C(=Cc2cccnc2)Sc2ccccc21 | nt | nt | nt | nt | i | nt | nt | nt
CCOCCCNC(=O)Cn1cc2c(n1)CCCC2 | i | 14 | i | i | i | i | i | i
Cc1ccc(S(=O)(=O)N/N=C\c2ccc([N+](=O)[O-])o2)cc1C | i | 25 | 16 | i | nt | 100 | 9.5 | 41
COC(=O)C(CCSC)NC(=O)NC1CCN(Cc2ccccc2)CC1 (stereo not given) | nt | nt | nt | nt | i | nt | nt | nt
CC(=O)Nc1ccc(C(=O)OCC(=O)Nc2c(F)cccc2F)cc1 | i | 90 | 74 | i | i | i | i | i
Cc1ccc(NC(=O)Nc2ccccc2)cc1[N+](=O)[O-] | i | i | i | i | i | nt | nt | nt
O=C(NNC(=O)C1CCN(S(=O)(=O)c2c(Cl)cccc2Cl)CC1)c1ccccc1O | i | 13 | i | i | i | i | 6.2 | i
Cc1cccc(N(C)S(=O)(=O)c2cccc3nsnc23)c1 | i | 14 | i | i | i | i | i | i
Cc1ccc(S(=O)(=O)N2CCC(C(=O)NNC(=O)c3ccccc3O)CC2)cc1C | i | 14 | i | i | i | i | 9.4 | i
CCC(C)C(C(=O)N1CCNCC1)n1cc(C(N)CO)nn1 (stereo not given) | nt | nt | nt | nt | i | nt | nt | nt
